Lamin A splicing – LMNA splicing modulation; HeLa LMNA splicing GFP/RFP minigene ratio, 48 h; Potency, µM (highest dose often 46.1 µM), without a hit: top-dose ratio change, negative = inhibition, usual class: inhibitors; 0.01% of 200,000 active; AID 1487; active means well fitted inhibition curve with a large enough effect in the signal ratio, with a control signal flat, not every such curve was filed as active; inconclusive means small, poorly fitted or top-dose-only effect, or effect the other way, or a change in a side signal; the % refers to the signal ratio; further: potency means the concentration at half of the fitted maximal effect
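S3 HeLa stable clones carrying a lamin A-EGFP splicing minigene plus DsRed2 were seeded at 600 cells/well in Opti-MEM with 2% FBS, pin-dosed and incubated 48 h at 37°C. Acumen cytometry (488 nm) gave the GFP/RFP total-intensity ratio.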
12-hLO inh – inhibitors of human 12-lipoxygenase (ALOX12); P18054; purified 12-hLO, xylenol orange hydroperoxide absorbance; Potency, µM (doses to about 57.1 µM), for inactives: at the highest dose activity change, negative = inhibition, actives largely listed as inhibitors; 0.12% of 150,000 active; active means well fitted inhibition curve with a large enough effect; inconclusive means small, poorly fitted or top-dose-only effect; further: potency means the concentration at half of the fitted maximal effect; nearly all actives have a fitted effect of over 55% in size
Target sequence (P18054 whole entry, looked up): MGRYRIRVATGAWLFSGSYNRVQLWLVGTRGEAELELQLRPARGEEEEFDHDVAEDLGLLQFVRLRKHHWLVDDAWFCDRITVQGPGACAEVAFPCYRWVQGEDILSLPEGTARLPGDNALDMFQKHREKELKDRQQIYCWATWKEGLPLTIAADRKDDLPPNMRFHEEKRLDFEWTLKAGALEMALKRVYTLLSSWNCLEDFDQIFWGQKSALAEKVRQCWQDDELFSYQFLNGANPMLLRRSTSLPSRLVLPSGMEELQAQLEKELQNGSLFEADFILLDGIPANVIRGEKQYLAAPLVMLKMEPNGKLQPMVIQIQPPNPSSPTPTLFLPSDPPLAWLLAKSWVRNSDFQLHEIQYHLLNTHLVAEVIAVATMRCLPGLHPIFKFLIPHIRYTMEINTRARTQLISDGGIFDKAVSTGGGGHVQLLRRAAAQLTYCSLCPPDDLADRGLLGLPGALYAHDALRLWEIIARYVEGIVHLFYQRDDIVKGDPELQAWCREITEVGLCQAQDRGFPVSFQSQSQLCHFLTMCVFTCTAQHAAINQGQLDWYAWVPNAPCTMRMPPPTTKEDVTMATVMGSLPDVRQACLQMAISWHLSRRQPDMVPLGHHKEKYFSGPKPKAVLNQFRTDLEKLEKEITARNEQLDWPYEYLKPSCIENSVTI
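Xylenol orange chromogenic assay: hydroperoxide from 12hLO oxidises Fe(II), giving red-shifted Fe(III)-XO absorbance. Conditions: 150 nM enzyme, 40 uM arachidonic acid, 25 mM Hepes pH 7.0, 0.01% Triton X-100, 30 min, room temperature.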
HPGD block – blocks human HPGD enzyme activity | purified HPGD, NADH fluorescence kinetic, PGE2 substrate | Potency, µM, for the others: at the top dose activity change, negative = inhibition, most hits filed as inhibitors | 4.3% of 150,000 active; further: potency means the concentration at half of the fitted maximal effect
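20 nM HPGD preincubated 15 min at room temperature with compound in 50 mM Tris-HCl pH 8, 0.01% Tween 20. Started with 1 mM NAD+ and 30 uM prostaglandin E2; NADH fluorescence (360/450 nm) read 5 times over 30-s intervals, last minus first.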
ALDH1A1 inh – inhibitors of human aldehyde dehydrogenase 1A1 | P00352 | Purified ALDH1A1, NADH fluorescence, propionaldehyde substrate | Potency, µM (top dose mostly 75.3 µM), for the others: at the highest dose activity, negative = inhibition, hits mostly inhibitors | 7.3% of 220,000 active | AID 1030;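 further: potency means the concentration at half of the fitted maximal effect; plate controls were no enzyme wells and a reference inhibitor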
PNC inhibitor – blocks assembly of the perinucleolar compartment. PC3M PTB-GFP, PNC prevalence imaging, 16 h; stronger effect = lower value. activity change (PNC), negative = inhibition, % at 10 µM. 3.1% of 140,000 active. AID 2417;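 active means readout at or below -70, meaning at least 70% loss of cells showing the perinucleolar compartment, a nuclear body marking cancer cells; inconclusive means readout between -30 and a set limit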;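 further: plate controls were DMSO wells for no effect and camptothecin positive control wells for full effect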
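Compounds are pinned in duplicate onto adhered PC3M cells stably expressing GFP-tagged PTB and incubated 16 h at 37 C. Cells are then fixed, nuclei stained with Hoechst, and PNC-positive cells counted.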
* = called active by the depositor; ? = inconclusive; . = no result shown; ! = not active in a repeat; [ ] = another dose, or the depositor's remark. In the library only some 10% were active in any assay of this set; here they are far more common. Unless noted, the call rests on the fitted dose curve; in most records, active means well fitted inhibition curve with a large enough effect (not every such curve was filed as active); inconclusive means small, poorly fitted or top-dose-only effect, or another doubt; inactive means no such curve, though single readings can be large or run the other way. Unless noted, on the % scale 0 is the no-effect control and ±100 the full control effect.

SMILES | Lamin A splicing | 12-hLO inh | HPGD block | ALDH1A1 inh | PNC inhibitor
O=C(O)C1CSC(c2coc3ccccc3c2=O)N1 (stereo unspecified) | ? | -3% | -19% | ? | -13
COc1cccc(-n2ccnc2SCC(=O)Nc2cccc(C)c2C)c1 | -3%[46 µM] | . | . | . | .
CC1CCc2nc3ncn(Cc4cccc(F)c4)c(=O)c3cc2C1 (stereo unspecified) | 0%[46 µM] | . | . | . | .
CC(=O)N1c2ccccc2CC1C(=O)N1CCN(c2ccccc2F)CC1 (stereo unspecified) | -9%[46 µM] | . | . | . | .
CC1(C)CC(=O)C(C=NCCc2ccccn2)=C(O)C1 | 0% | 0% | 3% | 3% | 12
CC(=O)c1cccc(NC(=O)Cc2ccc(NC(=O)N3CCCCc4ccccc43)cc2)c1 | -20%[46 µM] | . | . | . | .
Cc1cccc(-n2c(-c3csc4ccccc34)n[nH]c2=S)c1 | 16% | -7% | 14µM* | ? | -1
CC12CCC(C(=O)NCc3ccc4c(c3)OCO4)(OC1=O)C2(C)C (stereo unspecified) | 6% | -11% | 32µM* | ? | 29
Cc1ccc2cc3cc(C(=O)N4CCN(c5ccccc5)CC4)oc3nc2c1 | 9%[46 µM] | . | . | . | .
COc1ccccc1-n1c(N)c(C(N)=O)sc1=S | -4% | 0% | 28µM* | 28µM* | -20
COc1ccc(-c2nnc3sc(-c4ccco4)nn23)cc1OC | 5% | -8% | ? | ? | -18
CC[C@H](C)[C@@H](NC(=O)O[C@@H]1C(=O)c2ccc(OC)cc2O[C@H]1c1ccc2c(c1)OCO2)C(=O)OC | . | . | 0% | ? | .
O=C(c1ccc(-c2ccccc2)cc1)N1CCCC1 | 18% | -6% | 1.6µM* | -15% | 11
Cn1ncc2c(N3CCN(c4ccccc4Cl)CC3)ncnc21 | -9%[46 µM] | . | . | . | .
CC(=O)O[C@@H]1C[C@]2(C)[C@H](C[C@@H](O)[C@H]3[C@@]4(C)CC[C@@H](O)[C@@H](C)[C@@H]4CC[C@@]32C)/C1=C(\CCC=C(C)C)C(=O)O | . | -4% | . | . | .
Cc1ccc(O)c(NC(=O)CCCC(=O)O)c1 | -3% | -3% | -6% | 12% | -101*
Clc1ccc(Cn2c(/C=C/c3ccco3)nc3ccccc32)cc1 | ? | -7% | ? | ? | -84*
O=C(COC(=O)c1c[nH]c(=O)[nH]c1=O)Nc1ccccc1Br | 6%[46 µM] | . | . | 2% | .
CCNc1ncc2nc(-c3ccc(Cl)cc3)c(=O)n(C[C@H]3CCCO3)c2n1 | -3% | . | . | ? | .
N#C/C(=C\c1ccc[nH]1)C(=O)c1ccccc1 | 14%[46 µM] | . | . | ? | .
Cc1ccc2c(c1)c1c3n2CCN(C(=O)C2CC2)C3CCC1 (stereo unspecified) | -2% | -10% | -17% | ? | 5
Cc1ccc(CCNC(=O)c2ccc(CSCc3ccccc3Cl)o2)cc1 | -18%[46 µM] | . | . | . | .
COc1cc2c(cc1OC)C1=NC(=O)CN1C(SCc1ccccc1C)=N2 | 4% | 0% | ? | ? | 12
COc1cc(C2CC(=O)N3CN(c4ccccc4C)CSC3=C2C#N)cc(OC)c1OC (stereo unspecified) | 1% | ? | 28µM* | 2.8µM* | 8
N#Cc1nc(COc2ccccc2Cl)oc1N1CCCCCC1 | -1% | 6% | -25% | ? | -122*
SMILES | Lamin A splicing | 12-hLO inh | HPGD block | ALDH1A1 inh | PNC inhibitor
O=C(NC1CCCC1)c1ccc(CSc2nc3cccnc3n2Cc2ccccc2F)cc1 | -20%[46 µM] | . | . | . | .
Cc1[nH]c(=O)[nH]c(=O)c1CSc1nnc(CCCCCNC(=O)OC(C)(C)C)o1 | -6% | -1% | 25µM* | 4% | 10
CCC(=O)N1CCCc2cc(S(=O)(=O)N3CCN(c4ccccc4F)CC3)ccc21 | -16% | 1% | -12% | 14µM* | -12
O=C(c1ccco1)[C@@H]1[C@@H]2C(=O)N(c3ccccc3)C(=O)[C@@H]2C2c3ccccc3C=CN21 (stereo partly specified) | 12% | -10% | ? | 2.2µM* | 31
CC(C)CCNC(=O)c1ccc(CSCc2cccc(F)c2)o1 | -16% | -3% | 14µM* | ? | -3
CCN(C(=O)c1cc2c(=O)oc3ccccc3c2s1)c1ccccc1F | 7%[46 µM] | . | . | . | .
CC1=NN(Cc2ccccc2)C(=O)/C1=C\c1ccc(N(C)C)cc1 | -5% | -2% | -6% | 14µM* | 7
COc1cc(NS(=O)(=O)c2ccc(NC(C)=O)cc2)nc(OC)n1 | 0% | 1% | 2% | ? | 10
CSc1ccc(C(=S)N2CCN(C(c3ccccc3)c3ccccc3)CC2)cc1 | 6% | -3% | 14µM* | 2.4µM* | ?
O=C(NCCc1ccccc1)c1ccc(-c2ccccc2C(F)(F)F)o1 | ? | -2% | ? | 25µM* | 61
COC(=O)[C@H](COC(C)(C)C)NC(=O)O[C@@H]1Cc2cc(Br)ccc2O[C@H]1c1cccc(OC)c1 | . | . | -4% | 16% | .
Cc1cccc(NC(=O)N[C@@H](C)C(=O)O)c1 | 3% | 8% | -11% | 9% | -113*
O=C(Nc1ncc2c(n1)CC(c1ccccc1)CC2=O)c1ccco1 (stereo unspecified) | -7% | -9% | -13% | ? | -12
CN(C)c1ccc(-c2cc(Nc3ccc(F)cc3)ncn2)cc1 | -7% | . | . | ? | .
Cc1ccc(S(=O)(=O)N(C(=O)c2ccncc2)c2ccc(OC(=O)c3ccncc3)c3ccccc23)c(C)c1 | 3% | -9% | 28µM* | 7.9µM* | 22
Cc1cc(/C=C2\SC(=S)N(Cc3ccco3)C2=O)c(C)n1-c1cccnc1 | 25% | 0% | -15% | 0.28µM* | 19
COc1ccc(CCC(=O)N2CCN(S(=O)(=O)c3ccc4ccccc4c3)CC2)cc1 | ? | -6% | -19% | 14µM* | -24
CCNc1ccc(Br)cc(C(=O)/C=C/c2c(Cl)cccc2Cl)c1=O | ? | ? | 8.9µM* | 7.9µM* | 80
O=C(NCCN1CCOCC1)c1cc2sccc2n1Cc1ccc(F)cc1 | 8% | -3% | 25µM* | -14% | 13
Cc1ccc2oc(=O)c3cc(C(=O)NCCN4CCc5ccccc5C4)sc3c2c1 | -4% | -1% | ? | 28µM* | 0
Cn1c(SCC(=O)N/N=C/C=C\c2ccco2)nc2ccccc21 | ? | ? | 20µM* | 6µM* | ?
COCCn1nnnc1C(c1cccs1)N1CCCC(C)C1 (stereo unspecified) | 12%[46 µM] | . | . | 11µM* | .
CCOc1ccc(NC(=O)C(C)Oc2ccccc2C(=O)Nc2cccc(Cl)c2Cl)cc1 (stereo unspecified) | ? | -11% | 0% | -4% | -110*
COC(=O)c1sc(N2C(=O)C(O)=C(C(=O)c3ccc(C)o3)C2c2ccc(F)cc2)nc1C (stereo unspecified) | ? | -6% | 8.9µM* | ? | 17
CCc1ccc(OCc2nc(-c3ccccn3)no2)c(Br)c1 | -13% | -3% | 28µM* | 0% | 10
CCOc1ccccc1OCC(=O)NC1CCCCC1 | 2% | -9% | -14% | 7% | 12

Source: PubChem
